# In the supplement of paper PMC8728848:
# This is one part of a sample in which the strongest signals are shown more often than they occur.
# B1: ArathEULS3 (Arabidopsis thaliana), Q945P1 (protein)
# chain: MEHHHQHHRHHQRDDGEDDRQSFGVPPPHVDAPPQPHGLYQSQPHFDPYAPTPQAPAPYRSETQFEPHAPPPYRSEPYFETPAPPPSFGHVSHVGHQSPNESYPPEHHRYGGYQQPSNSLLESHGDHSGVTHVAHHSSNQPQSSSGVYHKPDENRLPDNLAGLAGRATVKVYSKAEPNYNLTIRDGKVILAPADPSDEAQHWYKDEKYSTKVKDADGHPCFALVNKATGEAMKHSVGATHPVHLIRYVPDKLDESVLWTESKDFGDGYRTIRMVNNTRLNVDAYHGDSKSGGVRDGTTIVLWDWNKGDNQLWKIFPFILEQKLISEEDLNSAVDHHHHHH
# Legend:
# Test in all cases: glycan array binding signal (z-score within array); higher = stronger binding
# Settings in all cases: glycan notation: IUPAC condensed, linker removed
# Fuc(a1-2)Gal(b1-3)GlcNAc = molecular target: Fuc(a1-2)Gal(b1-3)GlcNAc
# How it was run: (§1)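 The Consortium for Functional Glycomics database supplied 3228 glycan arrays, of which those lacking an available protein sequence were dropped. The binding signal, a within-array Z-score, was averaged across arrays of the same protein sequence and across linkers. Negative scores can be read as non-binding.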
# [1] = molecular target: Fuc(a1-2)Gal(b1-3)GlcNAc(b1-2)Man(a1-3)[Fuc(a1-2)Gal(b1-3)GlcNAc(b1-2)Man(a1-6)]Man(b1-4)GlcNAc(b1-4)[Fuc(a1-6)]GlcNAc
# How it was run: as §1
# [2] = molecular target: Fuc(a1-2)Gal(b1-4)GlcNAc(b1-2)[Fuc(a1-2)Gal(b1-4)GlcNAc(b1-4)]Man(a1-3)[Fuc(a1-2)Gal(b1-4)GlcNAc(b1-2)Man(a1-6)]Man(b1-4)GlcNAc(b1-4)GlcNAc
# How it was run: as §1
# [3] = molecular target: Fuc(a1-2)Gal(b1-4)[Fuc(a1-3)]GlcNAc(b1-2)Man(a1-3)[Fuc(a1-2)Gal(b1-4)[Fuc(a1-3)]GlcNAc(b1-2)Man(a1-6)]Man(b1-4)GlcNAc(b1-4)GlcNAc
# How it was run: as §1
# [4] = molecular target: Fuc(a1-2)Gal(b1-4)[Fuc(a1-3)]GlcNAc(b1-3)GalNAc
# How it was run: as §1
# [5] = molecular target: Fuc(a1-2)Gal6S(b1-3)GlcNAc
# How it was run: as §1
# Fuc(a1-2)[Gal(a1-3)]Gal = molecular target: Fuc(a1-2)[Gal(a1-3)]Gal
# How it was run: as §1
# [6] = molecular target: Fuc(a1-2)[GalNAc(a1-3)]Gal(b1-4)GlcNAc
# How it was run: as §1
# [7] = molecular target: Fuc(a1-2)[GalNAc(a1-3)]Gal(b1-4)GlcNAc(b1-3)GalNAc
# How it was run: as §1
# [8] = molecular target: Fuc(a1-2)[GalNAc(a1-3)]Gal(b1-4)[Fuc(a1-3)]GlcNAc(b1-3)GalNAc
# How it was run: as §1
# [9] = molecular target: Gal(a1-3)Gal(b1-3)GlcNAc(b1-2)Man(a1-3)[Gal(a1-3)Gal(b1-3)GlcNAc(b1-2)Man(a1-6)]Man(b1-4)GlcNAc(b1-4)GlcNAc
# How it was run: as §1
# [10] = molecular target: Gal(a1-3)Gal(b1-3)[Fuc(a1-4)]GlcNAc(b1-2)Man(a1-3)[Gal(a1-3)Gal(b1-3)[Fuc(a1-4)]GlcNAc(b1-2)Man(a1-6)]Man(b1-4)GlcNAc(b1-4)GlcNAc
# How it was run: as §1
# Gal(a1-4)Gal(b1-4)Glc = molecular target: Gal(a1-4)Gal(b1-4)Glc
# How it was run: as §1
# Gal(a1-6)Glc = molecular target: Gal(a1-6)Glc
# How it was run: as §1
# [11] = molecular target: Gal(b1-3)GlcNAc(a1-6)Gal(b1-4)GlcNAc
# How it was run: as §1
# [12] = molecular target: Gal(b1-4)GlcNAc(b1-2)Man(a1-6)Man(b1-4)GlcNAc(b1-4)GlcNAc
# How it was run: as §1
# [13] = molecular target: Gal(b1-4)GlcNAc(b1-2)[Gal(b1-4)GlcNAc(b1-4)]Man(a1-3)[GlcNAc(b1-4)][Gal(b1-4)GlcNAc(b1-2)[Gal(b1-4)GlcNAc(b1-6)]Man(a1-6)]Man(b1-4)GlcNAc(b1-4)GlcNAc
# How it was run: as §1
# [14] = molecular target: Gal(b1-4)GlcNAc(b1-2)[Gal(b1-4)GlcNAc(b1-6)]Man(a1-6)[Gal(b1-4)GlcNAc(b1-2)Man(a1-3)]Man(b1-4)GlcNAc(b1-4)[Fuc(a1-6)]GlcNAc
# How it was run: as §1
# Gal3S(b1-3)GlcNAc = molecular target: Gal3S(b1-3)GlcNAc
# How it was run: as §1
# GalNAc(b1-3)GalNAc = molecular target: GalNAc(b1-3)GalNAc
# How it was run: as §1
# GalNAc4S6S(b1-4)GlcNAc = molecular target: GalNAc4S6S(b1-4)GlcNAc
# How it was run: as §1
# [15] = molecular target: GlcNAc(a1-4)Gal(b1-4)GlcNAc(b1-3)Gal(b1-4)Glc
# How it was run: as §1
# [16] = molecular target: GlcNAc(a1-4)Gal(b1-4)GlcNAc(b1-3)Gal(b1-4)GlcNAc(b1-3)Gal(b1-4)GlcNAc
# How it was run: as §1
# [17] = molecular target: GlcNAc(a1-4)Gal(b1-4)GlcNAc(b1-3)Gal(b1-4)[Fuc(a1-3)]GlcNAc(b1-3)Gal(b1-4)[Fuc(a1-3)]GlcNAc
# How it was run: as §1
# GlcNAc(b1-3)Man = molecular target: GlcNAc(b1-3)Man
# How it was run: as §1
# [18] = molecular target: GlcNAc(b1-3)[GlcNAc(b1-6)]GalNAc
# How it was run: as §1
# [19] = molecular target: Man(a1-2)Man(a1-3)[Man(a1-2)Man(a1-6)]Man(a1-6)[Man(a1-2)Man(a1-2)Man(a1-3)]Man(b1-4)GlcNAc(b1-4)GlcNAc
# How it was run: as §1
# Man(a1-3)[Man(a1-6)]Man = molecular target: Man(a1-3)[Man(a1-6)]Man
# How it was run: as §1
# [20] = molecular target: Man(a1-3)[Man(a1-6)]Man(a1-6)[Man(a1-3)]Man
# How it was run: as §1
# [21] = molecular target: Neu5Ac(a2-3)Gal(b1-3)[Fuc(a1-4)]GlcNAc
# How it was run: as §1
# [22] = molecular target: Neu5Ac(a2-3)Gal(b1-3)[Fuc(a1-4)]GlcNAc(b1-3)Gal(b1-3)[Fuc(a1-4)]GlcNAc
# How it was run: as §1
# [23] = molecular target: Neu5Ac(a2-3)Gal(b1-4)GlcNAc(b1-2)[Neu5Ac(a2-3)Gal(b1-4)GlcNAc(b1-6)]Man(a1-6)[Neu5Ac(a2-3)Gal(b1-4)GlcNAc(b1-2)Man(a1-3)]Man(b1-4)GlcNAc(b1-4)GlcNAc
# How it was run: as §1
# [24] = molecular target: Neu5Ac(a2-3)Gal(b1-4)GlcNAc(b1-3)Gal(b1-4)[Fuc(a1-3)]GlcNAc
# How it was run: as §1
# [25] = molecular target: Neu5Ac(a2-3)Gal(b1-4)GlcNAc(b1-3)GalNAc
# How it was run: as §1
# [26] = molecular target: Neu5Ac(a2-3)Gal(b1-4)GlcNAc(b1-6)GalNAc
# How it was run: as §1
# [27] = molecular target: Neu5Ac(a2-3)Gal(b1-4)GlcNAc6S
# How it was run: as §1
# [28] = molecular target: Neu5Ac(a2-3)Gal(b1-4)[Fuc(a1-3)]GlcNAc
# How it was run: as §1
# [29] = molecular target: Neu5Ac(a2-3)Gal(b1-4)[Fuc(a1-3)]GlcNAc(b1-3)GalNAc
# How it was run: as §1
# [30] = molecular target: Neu5Ac(a2-6)Gal(b1-4)GlcNAc
# How it was run: as §1
# [31] = molecular target: Neu5Ac(a2-6)Gal(b1-4)GlcNAc(b1-3)Gal(b1-3)GlcNAc
# How it was run: as §1
# [32] = molecular target: Neu5Ac(a2-6)Gal(b1-4)GlcNAc(b1-6)[Gal(b1-3)GlcNAc(b1-3)]Gal(b1-4)Glc
# How it was run: as §1
# [33] = molecular target: Neu5Ac(a2-6)GalNAc(b1-4)GlcNAc
# How it was run: as §1
# [34] = molecular target: Neu5Ac9Ac(a2-3)Gal(b1-4)GlcNAc
# How it was run: as §1
binder,measurement,setting,value
B1,glycan array binding signal (z-score),Fuc(a1-2)Gal(b1-3)GlcNAc,-0.25
same,glycan array binding signal (z-score),[1],0.265
same,glycan array binding signal (z-score),[2],0.36
same,glycan array binding signal (z-score),[3],1.64
same,glycan array binding signal (z-score),[4],11.8
same,glycan array binding signal (z-score),[5],-0.322
same,glycan array binding signal (z-score),Fuc(a1-2)[Gal(a1-3)]Gal,-0.303
same,glycan array binding signal (z-score),[6],-0.305
same,glycan array binding signal (z-score),[7],-0.012
same,glycan array binding signal (z-score),[8],7.35
same,glycan array binding signal (z-score),[9],4.38
same,glycan array binding signal (z-score),[10],0.898
same,glycan array binding signal (z-score),Gal(a1-4)Gal(b1-4)Glc,-0.332
same,glycan array binding signal (z-score),Gal(a1-6)Glc,-0.342
same,glycan array binding signal (z-score),[11],-0.235
same,glycan array binding signal (z-score),[12],2.12
same,glycan array binding signal (z-score),[13],5.54
same,glycan array binding signal (z-score),[14],-0.026
same,glycan array binding signal (z-score),Gal3S(b1-3)GlcNAc,-0.279
same,glycan array binding signal (z-score),GalNAc(b1-3)GalNAc,0.511
same,glycan array binding signal (z-score),GalNAc4S6S(b1-4)GlcNAc,-0.105
same,glycan array binding signal (z-score),[15],-0.112
same,glycan array binding signal (z-score),[16],-0.273
same,glycan array binding signal (z-score),[17],3.11
same,glycan array binding signal (z-score),GlcNAc(b1-3)Man,-0.164
same,glycan array binding signal (z-score),[18],-0.203
same,glycan array binding signal (z-score),[19],-0.229
same,glycan array binding signal (z-score),Man(a1-3)[Man(a1-6)]Man,-0.26
same,glycan array binding signal (z-score),[20],-0.266
same,glycan array binding signal (z-score),[21],-0.211
same,glycan array binding signal (z-score),[22],-0.244
same,glycan array binding signal (z-score),[23],1.98
same,glycan array binding signal (z-score),[24],-0.229
same,glycan array binding signal (z-score),[25],-0.326
same,glycan array binding signal (z-score),[26],-0.302
same,glycan array binding signal (z-score),[27],-0.173
same,glycan array binding signal (z-score),[28],1.79
same,glycan array binding signal (z-score),[29],2
same,glycan array binding signal (z-score),[30],0.011
same,glycan array binding signal (z-score),[31],-0.157
same,glycan array binding signal (z-score),[32],-0.239
same,glycan array binding signal (z-score),[33],-0.302
same,glycan array binding signal (z-score),[34],-0.232
